# Bioassay records deposited in PubChem BioAssay by The Scripps Research Institute Molecular Screening Center.
# This is a sample that favours compounds with a hit; in the whole collection about 3.5% have one here.
# MITF primary = MITF inhibitors, primary screen, biochemical, AlphaScreen, human; Microphthalmia-associated transcription factor (Homo sapiens), O75030; AlphaScreen MITF homodimerization, bead proximity signal; inhibition, % at 2.6 µM; 0.91% of 650,000 active; in the data active = inhibition above about 50%;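 also: 0% = vehicle wells with protein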
# TEAD-YAP inh = TEAD-YAP interaction inhibition, primary screen, TEAD-YAP interaction inhibitor project, luminescence, HEK-TIYL cells; TEAD-Gal4/YAP UAS-luciferase luminescence; inhibition, % at 9.12 µM; 1.4% of 640,000 active; in the data active = inhibition above about 32%;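 also: 0% = median of test compound wells and 100% = reference inhibitor wells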
# GPR151 activ = activators of human GPR151, primary screen, cell-based, PathHunter beta-arrestin, luminescence; PathHunter beta-arrestin GPR151 cells; G-protein coupled receptor 151 (Homo sapiens), Q8TDV0; AID 1508602, 2020; activation, % at 11.2 µM; 1% of 650,000 active; in the data active = activation above about 4.9%;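 also: 0% = median of compound wells and 100% = cells with positive control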
# Target sequence (Q8TDV0 whole entry, looked up): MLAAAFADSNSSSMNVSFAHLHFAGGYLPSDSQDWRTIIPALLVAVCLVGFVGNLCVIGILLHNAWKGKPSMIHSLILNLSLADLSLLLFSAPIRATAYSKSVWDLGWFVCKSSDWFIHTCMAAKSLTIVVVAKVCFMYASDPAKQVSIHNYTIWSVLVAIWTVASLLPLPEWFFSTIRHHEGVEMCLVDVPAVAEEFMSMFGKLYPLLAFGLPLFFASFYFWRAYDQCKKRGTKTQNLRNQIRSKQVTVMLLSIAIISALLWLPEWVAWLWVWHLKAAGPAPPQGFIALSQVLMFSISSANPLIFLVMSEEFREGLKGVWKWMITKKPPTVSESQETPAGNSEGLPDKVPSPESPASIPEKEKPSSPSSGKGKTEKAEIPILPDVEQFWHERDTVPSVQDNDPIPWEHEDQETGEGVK
# FBW7 activator = FBW7 E3 ligase activators, primary screen, biochemical, AlphaScreen, human; 0.13% of 650,000 active; F-box/WD repeat-containing protein 7 (Homo sapiens), Q969H0; AlphaScreen FBW7–phospho-cyclin E peptide binding, activator screen; normalized activity (activation), % at 26.1 µM; AID 1259310, 2017; in the data active = normalized activity above about 1.9%;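 also: purified mutant Fbw7 with reduced substrate affinity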
# MITF confirm = MITF inhibitors, retest of hits, confirmation, biochemical, AlphaScreen, triplicate; shares compounds with MITF primary; AlphaScreen MITF homodimerization, biotin/His-MITF beads; inhibition, % at 2.6 µM; 16% of 4,700 active;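 active = inhibition above a cutoff derived from the DMSO control wells, cut at about 28% in these data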;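 also: 0% = MITF dimer wells with DMSO only; inhibitors lower the bead chemiluminescence by keeping MITF from dimerizing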
# AlphaScreen DR = AlphaScreen optical interference compounds, dose response, counter-screen, biochemical, HTS | shares compounds with MITF primary | AlphaScreen optical interference counterscreen, cell-free | IC50, µM | 6% of 480 active; call rule not given here
# AS interf ctr = AlphaScreen optical interference compounds, counter-screen for MITF inhibitor project, biochemical, triplicate; shares compounds with MITF primary; LysRS AlphaScreen counterscreen, signal interference; inhibition, % at 2.6 µM; 7.6% of 4,700 active; AID 1259376, 2018;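 active = inhibition above a cutoff derived from the DMSO control wells, cut at about 30% in these data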
# Starred values were filed as active, the others as inactive; . = no result shown.
SMILES,MITF primary,TEAD-YAP inh,GPR151 activ,FBW7 activator,MITF confirm,AS interf ctr,others
Cc1ccc(/C=C2\C(=O)NC(=S)N(c3cccc(Cl)c3)C2=O)o1,3.9,0.2,-0.3,0.0,.,.,
O=C(Nc1ccc(O)cc1)c1cc(S(=O)(=O)N2CCCC2)ccc1Cl,70.5*,6.9,0.7,0.2,5.0,5.3,
COc1cccc(CN2CCN(Cc3cc(OC)c(OC)cc3[N+](=O)[O-])CC2)c1,76.2*,6.9,-0.4,-0.1,10.7,19.6,
N[C@H]1CCC[C@H](C(=O)Nc2cccc3c(=O)[nH]cnc23)C1,54.2*,3.0,-0.3,0.4,25.6,10.9,
COc1ccc(/C=N/Nc2ncnc(N)c2[N+](=O)[O-])cc1OC,26.0,-22.1,-1.0,-0.1,.,.,
Cc1ccc(NC(=O)CN(C)CC(=O)Nc2ccccc2Oc2ccccc2)cc1,91.0*,6.3,-0.8,-0.3,2.6,7.1,
Cc1cc(Cl)ccc1N(CC(=O)NCC1CCCO1)S(=O)(=O)c1ccccc1 (centres undefined),72.6*,14.4,-1.5,0.6,4.2,9.2,
COc1cc(CN2CCN(c3ccccc3OC)CC2)c([N+](=O)[O-])cc1OC,20.8,1.9,0.3,0.1,.,.,
COc1ccc2c(c1)C(C)=CC(C)(C)N2C(N)=S,71.5*,1.1,0.7,-1.9,64.9*,53.7*,
CSc1ccc(CN2CCN(S(=O)(=O)Cc3ccccc3)CC2)cc1,72.1*,13.6,0.2,-0.2,10.0,13.1,
NC(=O)C1CCN(C(=O)c2cc3c(=O)n4ccccc4nc3s2)CC1,2.9,-7.2,-0.3,-0.2,.,.,
COc1cccc(/C=C2\Oc3c(ccc(O)c3CN(C)C)C2=O)c1,-0.7,8.8,1.1,0.0,.,.,
C=C1C(C(=O)NCc2ccco2)C1C(=O)NCc1ccco1 (centres undefined),63.2*,-0.1,-0.3,-0.2,67.2*,12.8,AlphaScreen DR=>7.72
CC1CCN(C(=O)c2ccc(N3C(=O)CCC3=O)cc2)CC1,11.4,3.4,-1.2,0.0,.,.,
O=C(Nc1ccc(-c2nc3cc(NC(=O)c4ccco4)ccc3o2)cc1)c1ccco1,9.8,-23.5,0.6,0.2,.,.,
CCN1CCN(CCOc2cccc(Br)c2)CC1,68.0*,7.7,0.0,0.3,14.6,19.7,
Cc1ccc2oc(-c3cc(NC(=O)c4cncc(Br)c4)ccc3O)nc2c1,12.5,-28.6,-3.0,0.2,.,.,
Cc1ccc(CN2CCN(CC3CC4C=CC3C4)CC2)cc1 (centres undefined),74.2*,4.7,0.1,0.0,-5.5,-1.8,
Fc1ccc(NC(=S)N/N=C/c2ccncc2)cc1,13.4,-1.6,-0.2,0.4,.,.,
O=C(Nc1ccc(Cl)cc1Cl)N1CCN2C(=O)[C@@H]3CSCN3C(=O)[C@H]2C1,69.5*,6.2,-0.8,-0.4,66.0*,0.5,AlphaScreen DR=>6.48
CCCCC(=O)N(CCn1cccn1)c1nc2c(F)cccc2s1,-1.5,0.2,-0.4,0.1,.,.,
COc1cc(OC)c(OC)cc1CN(CCCN(C)C)CCCN(C)C,54.2*,2.1,1.4,0.0,-9.8,-2.9,
CC1=CC(C)(C)N(C(=O)CSc2nc3ccccc3s2)c2cc(C)ccc21,-4.7,-0.9,-1.0,0.0,.,.,
COc1ccc(Br)cc1CN1CCN(S(=O)(=O)c2ccc(F)cc2)CC1,58.9*,9.3,-1.3,0.0,0.9,10.5,
CCN=C1SC(CC(=O)Nc2cccc(OC)c2)C(=O)N1CC (centres undefined),23.6,-1.9,-0.6,0.8,.,.,
C=CCN(c1ccccc1)S(=O)(=O)c1ccc2[nH]cc(C(=O)O)c(=O)c2c1,57.1*,6.2,-0.4,-0.1,11.5,-4.3,
O=C(Cn1cnc2ccccc2c1=O)N1CCN(c2ccc(-c3ccccn3)nn2)CC1,116.3*,6.4,2.7,-1.4,111.8*,100.6*,
CN1C(=O)C(C)(C)COc2cc(NC(=O)Nc3ccc4c(c3)OCO4)ccc21,8.0,-55.1,-0.9,-0.5,.,.,
CC1CCC(C(C)C)C(OC(=O)CSc2nnnn2C)C1 (centres undefined),-13.4,-4.4,0.1,0.0,.,.,
COc1cc(OC)c(OC)cc1CN1CCN(Cc2ccc(C)cc2)CC1,63.2*,1.1,0.9,-0.2,71.3*,16.0,AlphaScreen DR=>5.76
